Screening data: PubChem, Paczesny and Yang Labs, IUPUI and University of Michigan
ST2 inh – inhibitors of human ST2 (IL1RL1) binding to IL-33; Q01638; AlphaLISA ST2-Fc/biotin-IL-33 interaction, 1 h; inhibition, % for hits at 17 µM; hit rate 2.3% among 78,000; AID 1259354; in the data active means inhibition above about 30%
Target sequence (Q01638 whole entry, looked up): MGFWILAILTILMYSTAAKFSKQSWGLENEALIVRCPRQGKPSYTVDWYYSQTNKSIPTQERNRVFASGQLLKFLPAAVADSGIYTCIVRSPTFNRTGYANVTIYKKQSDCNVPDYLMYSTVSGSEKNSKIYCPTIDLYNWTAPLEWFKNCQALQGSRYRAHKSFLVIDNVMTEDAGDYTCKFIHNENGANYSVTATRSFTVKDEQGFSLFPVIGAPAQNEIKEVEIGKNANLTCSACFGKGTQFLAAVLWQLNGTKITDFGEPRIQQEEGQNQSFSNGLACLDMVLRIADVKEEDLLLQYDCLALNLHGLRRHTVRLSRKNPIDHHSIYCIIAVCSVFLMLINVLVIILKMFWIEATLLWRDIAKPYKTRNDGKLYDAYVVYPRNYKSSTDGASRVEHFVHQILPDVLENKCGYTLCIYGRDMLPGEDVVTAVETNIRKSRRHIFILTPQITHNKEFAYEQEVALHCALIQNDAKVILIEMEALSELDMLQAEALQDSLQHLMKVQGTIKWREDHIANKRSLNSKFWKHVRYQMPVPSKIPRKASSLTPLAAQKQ
Large screens that a line does not name were inactive; ! = a repeat was not active. Only a selection was taken, and hits are over-represented in it overall.

N#CC1=C(N)SC(N)=C(C#N)C1c1ccc(Cl)cc1Cl	none
Cc1[nH]n(-c2ccc([N+](=O)[O-])cc2)c(=O)c1C=NCC(O)c1ccccc1 (configuration not stated)	none
CCN(CC)C(=O)C1CCCN(Cc2cc(OC)c(O)c(OC)c2)C1 (configuration not stated)	none
CCOc1ccc(C2=C(CN(C)C)C(c3ccc(F)cc3)c3ccccc3O2)cc1 (configuration not stated)	ST2 inh 40%
COc1cccc(COC2CN(Cc3ccccn3)C(=O)CN(C(=O)c3csc(C(C)C)n3)C2)c1 (configuration not stated)	none
CC(NC(=O)c1ccccc1F)c1ccc(Br)cc1 (configuration not stated)	none
Cc1ccc(F)c(NC(=O)CCN[C@@H](CO)c2ccccc2)c1	none
O=C(c1cnc(N2CCN(c3ccccn3)CC2)c2ccccc12)N1CCN(c2ccccn2)CC1	none
O=C(NCC(CNCc1ccccc1)([N+](=O)[O-])[N+](=O)[O-])c1ccccc1	none
CCO[C@H]1[C@H](NC(=O)c2cnn(C(C)C)c2)c2ccccc2C12CCNCC2	none
CC(=O)N1c2ccccc2N=C(c2ccccc2)CC1c1ccccc1 (configuration not stated)	none
N#CC1=C(N)OC2=C(C(=O)CCC2)C1c1cccc([N+](=O)[O-])c1 (configuration not stated)	none
Nc1c(C(=O)Nc2cccc(C(F)(F)F)c2)sc2nc3c(cc12)CCCCC3	ST2 inh 42.0%
COc1ccc(-c2cc(N3CCN(S(=O)(=O)c4cccc(Cl)c4)CC3)ncn2)cc1	none
COC(=O)c1ccc([C@@H]2C[C@H]3CN(CCc4ccccc4)C(=O)[C@]34CCCN24)cc1	none
Cn1c(=O)c2c(SCC(=O)NC3CCCC3)nc(-c3cccs3)nc2n(C)c1=O	none
Cc1ccc(-c2noc(CCC(=O)NCCC3=CCCCC3)n2)cc1	none
CC(=O)N1/C(=C/c2ccncc2)C(=O)c2ccccc21	ST2 inh 39%
CCOC(=O)c1sc(=NC(=O)c2ccc(OCC)cc2)n(C)c1C	none
COc1cc(C2Nc3ccccc3NC3=C2C(=O)CC(c2ccccc2)C3)ccc1OC(C)=O (configuration not stated)	none
O=C(N[C@H]1CCN2C(=O)c3cc(-c4ccccc4F)ccc3NC(=O)[C@@H]2C1)c1ccco1	ST2 inh 60.0%
O=C1CN(S(=O)(=O)c2cccc3cccnc23)CC(=O)N1CCc1ccccc1	none
CC(C)c1ccc(N2C(=O)c3ccccc3NC2c2ccc3c(c2)OCO3)cc1 (configuration not stated)	none
Cc1cc(CNC(=O)c2cnn(-c3nccc(-c4cc(C)sc4C)n3)c2C)on1	ST2 inh 30%
O=C(CCS(=O)(=O)c1cccc2cccnc12)Nc1ccc(F)cc1	none
COc1ccccc1NC(=O)C1=C(C)Nc2ncnn2C1c1ccccc1[N+](=O)[O-] (configuration not stated)	none
CC1=C(C(=O)OCCOc2ccccc2)C(c2cccc(O)c2)NC(=O)N1 (configuration not stated)	none
O=C(N1CCCCC1)[n+]1ccc(N2CCOCC2)cc1	none
O=C1S/C(=C\c2c(NCC3CCCO3)nc3ccccn3c2=O)C(=O)N1Cc1ccccc1 (configuration not stated)	none
Cn1cc(CN[C@H]2C[C@H]3C(=O)NC[C@@H](CCC(=O)N4CCCCC4)N3C2)c2ccccc21	none
COc1cc(C(=O)N2CCN=C2SCc2ccc(Br)cc2)cc(OC)c1OC	none
CSc1ccc(C2C(C#N)=C(N)Oc3cc(N)ccc32)cc1 (configuration not stated)	none
COc1ccccc1/C=C/C1=NC(=C\c2ccc(SC)cc2)/C(=O)O1	none
CCCC(C)NC(=O)c1ccc(N(C)C)cc1 (configuration not stated)	none
Cc1cc2c(c(=O)o1)C(c1ccsc1)C(C#N)=C(N)O2 (configuration not stated)	none
CCOc1ccc(-c2nc(SCC(=O)N3CCc4ccccc4C3)n3[nH]c(=O)cc3n2)cc1	none
CCc1nc2oc(C(=O)c3ccccc3)c(N)c2c2c1COC(C)(C)C2	ST2 inh 40.0%!
CCCOc1ccc(C(O)=C2C(=O)C(=O)N(c3nccs3)C2c2cccs2)cc1 (configuration not stated)	none
COc1ccc(S(=O)(=O)N(Cc2ccccc2)C(C)C)cc1	none
Cc1nc(C(=O)N2CCc3nc[nH]c3C2)cs1	none
O=C(NCc1ccc(F)cc1)c1cc(-c2ccc(Cl)cc2)on1	none
Cc1ccc(-n2nc3c(c2NC(=O)C2CC2)CSC3)c(C)c1	none
CCc1nc2oc(C(=O)c3ccc(Cl)cc3)c(N)c2c2c1COC(C)(C)C2	none
Cc1nc2cc(NC(=O)c3ccc4c(c3)OCCO4)ccc2s1	none
CC(C)COc1ccc2c(c1)c1c3n2CCNC3CCC1 (configuration not stated)	none
COc1c(F)ccc(C(=O)N2CCCC3(CC2)CN(C)C(=O)O3)c1F (configuration not stated)	none
COc1ccc2c(c1)OC(C)CN(CCC(=O)N1CCc3[nH]c4ccc(OC)cc4c3C1)C2 (configuration not stated)	none
O=[N+]([O-])c1cc(C(F)(F)F)ccc1N1CCc2ccccc21	ST2 inh 68%
Cc1nn(CCCC(=O)Nc2c(C)n(C)n(-c3ccccc3)c2=O)c(C)c1[N+](=O)[O-]	none
NC(=O)c1ccc(C(=O)c2ccc([N+](=O)[O-])cc2)cc1	none
Cc1c(C(=O)O)sc2ncnc(N3CCN(c4ccccc4F)CC3)c12	none
CCN(C1CCCCC1)S(=O)(=O)c1ccc(Cl)c(OC)c1	none
Cc1cccc(NC(c2ccc(F)cc2)c2ccc3cccnc3c2O)n1 (configuration not stated)	ST2 inh 30%
COc1ccc(N(C(=O)C(C)Oc2ccccc2)C2C=CS(=O)(=O)C2)c(OC)c1 (configuration not stated)	none
COc1ccc(C(O)=C2C(=O)C(=O)N(CCCN(C)C)C2c2cccs2)c(C)c1 (configuration not stated)	none
O=C1OC(c2ccc(Oc3ccccc3)cc2)=C/C1=C\c1ccco1	ST2 inh 54.0%
COc1ccc(S(=O)(=O)N(CC(=O)Nc2ccc3c(c2)OCCO3)c2ccccc2)cc1	none
O=C1CCC(=O)NCCCCCN(O)C(=O)CCC(=O)NCCCCCN(O)C(=O)CCC(=O)NCCCCCN1	ST2 inh 39.0%
C=CCN1C(=O)S/C(=C/c2ccc(N3CCCC3)o2)C1=O	ST2 inh 44.0%
O=C(c1ccc(-n2cnnn2)cc1)N1CCC2(CCCNC2)C1 (configuration not stated)	none
CCOc1ccc(-c2nc3s/c(=C\c4ccc(Cl)cc4)c(=O)n3n2)cc1	none
CCOc1cc(/C=C(\C#N)c2nn(-c3ccccc3)c(N)c2C#N)cc(Br)c1OC	ST2 inh 31%
Cc1ccc(SC2=C(N3CCOCC3)C(=O)N(c3cc(C)cc(C)c3)C2=O)cc1	ST2 inh 43.0%
O=C(CN1C(=O)C2CCCCN2C(=O)c2ccccc21)NCc1ccc(F)cc1 (configuration not stated)	ST2 inh 37.0%
O=C(c1ccccc1Cl)N1CCN(c2ccc([N+](=O)[O-])cc2)CC1	none
O=C1C=CC(=O)C(C2=C3C(=O)N(CCc4ccccc4)CC(=O)N3CCC2)=C1	ST2 inh 38%
N#CC1=C2SCN(C3CCCCC3)CN2C(=O)CC1c1ccccc1F (configuration not stated)	none
O=C(c1ccccc1F)N1CCN(c2ccc([N+](=O)[O-])c3cccnc23)CC1	ST2 inh 35%
COc1cc(-c2ncnn2-c2sc3c(c2C#N)CCCCC3)cc(OC)c1OC	none
CC(C)OC(=O)C1=C(N)OC2=C(C(=O)CC(C)(C)C2)C1c1ccccc1 (configuration not stated)	none
CN(C)c1ncnc2c1C(c1ccc(Br)cc1)c1c(ncnc1N(C)C)O2	none
CC(C)(C)c1ncc2c(n1)CN(C(=O)Cc1ccc3c(c1)NC(=O)CO3)C2	none
O=C(CSc1ncccn1)Nc1ccc(F)c(Cl)c1	none
CC1=C(C(=O)Nc2ccccn2)C(c2ccc3c(c2)OCO3)C2=C(CCCC2=O)N1 (configuration not stated)	none
Clc1nc(N2CCCCC2)nc(N2CCOCC2)n1	none
COc1ccc(OC)c(C(=O)c2ccc(C(=O)NC(C)(C)C)cc2)c1	none
COc1ccc(-n2c(C)c([N+](=O)[O-])c3ccc(O)cc32)cc1	none
CC[C@@H]1SC2(CCN(C)CC2)NC1=O	none
O=c1oc(-c2ccccc2[N+](=O)[O-])nc2ccc(I)cc12	none
